Data reported in PubChem BioAssay (NCI).
This is part of a sample that, as a whole, favours compounds with a hit. Of some 83,000 tested, about 20% had one in any assay.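 Each cell line was grown in a 96-well plate and treated with one concentration of compound for 48 hours. Values below 10 were considered active.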 Activity calls are given as the source filed them.

tested on: SK-MEL-5 melanoma; assay: NCI-60 one-dose screen, 48 h (100 = growth as untreated, 0 = no growth, -100 = all killed); conditions: 10 µM unless noted

Structure (SMILES)	growth
Cc1cc(C)c(O)c(C(=O)CC(Br)C(=O)O)c1 (stereo unspecified)	101% (inactive)
COc1ccc(-c2[nH]c3ccccc3c2/C=C(\C#N)S(=O)(=O)c2ccccc2)cc1	12.5% (inactive)
NC(=NCCCOc1ccc(F)cc1)Nc1ccc(Cl)c(Cl)c1	51.4% (inactive)
O=C(N/N=C/c1ccccc1O)c1ccccc1O	10.6% (inactive)
NC(=S)NNC1CCCCC1	95.1% (inactive)
CCN1CCN(Cc2ccc(NC(=O)Nc3cccc(-n4ccc5c(NC(=O)c6ccccc6)nccc54)c3)cc2C(F)(F)F)CC1	43.1% (inactive)
CN(C)c1ccc(/C=c2\s/c(=C\C(=O)C(C)(C)C)[nH]c2=O)cc1	101% (inactive)

tested on: UACC-62 melanoma; assay: as above; conditions: 10 µM unless noted

Structure (SMILES)	growth
CCCCC(=O)Nc1nc2ccc(SCCC)cc2s1	43.3% (inactive)
CC(C)(C)C(=O)/C=c1/[nH]c(=O)/c(=C/c2ccccc2O)s1	58.3% (inactive)
CC[C@@]1(O)C(=O)OCc2c1cc1n(c2=O)Cc2c-1nc1ccccc1c2/C=N/OC(C)(C)C	-58.6% (active)
COc1ccc(OC)c(NCC(=O)n2nc(/C=C\c3ccc(O)c(OC)c3)cc2/C=C\c2ccc(O)c(OC)c2)c1	15.8% (inactive)
O=C1OC(=O)C2C3CC(c4ccccc43)C12 (stereo unspecified)	105% (inactive)
COc1ccc2c(c1)OC(N)=C(C#N)C2c1ccc(F)cc1 (stereo unspecified)	29.7% (inactive)
S=C=NP1(N=C=S)=NP(N=C=S)(N=C=S)=NP(N=C=S)(N=C=S)=NP(N=C=S)(N=C=S)=N1 (stereo unspecified)	97.7% (inactive)
COc1cc(-c2nc(N)n(CC(=O)Nc3ccc(/C(C)=N\O)cc3)n2)cc(OC)c1OC	83.6% (inactive)
COc1cc2ncnc(Oc3ccc(NC(=O)Nc4ccc(CN5CCOCC5)c(C(F)(F)F)c4)c4ccccc34)c2cc1OC	28% (inactive)
COc1ccc(-c2c(C#N)cnc(N)c2-c2nc3cc(C)c(C)cc3[nH]2)cc1	56.1% (inactive)
c1ccc(CNCCN(CCNCc2ccccn2)Cc2ccc3ccccc3c2)nc1	-23.4% (active)
C=C1C(=O)O[C@H]2[C@H]1CC/C(C(=O)Nc1ccc(OC)c(C(N)=O)c1O)=C\CC[C@@]1(C)O[C@@H]21	67.5% (inactive)
Cc1ccc2oc(=O)cc(C3C(C#N)=C(N)Oc4c3ccc3ccccc43)c2c1 (stereo unspecified)	61.4% (inactive)
COc1ccc(-c2nn(-c3ccc(NC(=O)c4cc(C(F)(F)F)cc(C(F)(F)F)c4)cc3)cc2-c2ccncc2)cc1Cl	55.6% (inactive)
Cc1cccc(NCS(=O)(=O)O)c1	113% (inactive)
O=C(O)c1ccccc1C(=O)c1ccc(I)cc1	105% (inactive)
CC1(C)CC(=O)C2=C(C1)OC1=C(C(=O)CC(C)(C)C1)C2c1ccc(OCc2cn(-c3ccc(F)cc3F)nn2)cc1	58.6% (inactive)
CC(C)(CCN=C(N)Nc1ccccn1)c1ccc(C(F)(F)F)cc1	-2.3% (active)
CC(=O)c1cc2c(c(O)c1C)C(=O)C(=O)c1c(O)cccc1-2	-71.6% (active)
O=C(Nc1ccc(F)cc1)Nc1ccc(Cl)c([N+](=O)[O-])c1	15.9% (inactive)

Structure (SMILES)	growth
C#C[C@H](O)/C=C/CCCCCCC#C[C@H](O)CC[C@@H](O)C#CCCCCCC/C=C/[C@@H](O)C#C	80% (inactive)
O=C(Nc1ccc(-n2cc(-c3ccncc3)c(-c3ccc(O)c(Cl)c3)n2)cc1)c1ccc(Cl)c(C(F)(F)F)c1	71.2% (inactive)
Cc1nccc2c3ccc(OCc4cn(Cc5ccc(Br)cc5)nn4)cc3n(CCCc3ccccc3)c12	82.1% (inactive)
NCC(=O)NS(=O)(=O)OC[C@H]1O[C@@H](n2cnc3c(N)ncnc32)[C@H](O)[C@@H]1O	30.7% (inactive)
C[C@H]1C=C(C[C@@H](O)CC#CC#CCCCCC[C@@H](O)[C@H]2CCC(=O)O2)C(=O)O1	95.1% (inactive)
CN1CCN(C(=O)/C=C/c2ccc([N+](=O)[O-])o2)CC1	69.9% (inactive)
OCc1cnccc1NC12CC3CC(CC(C3)C1)C2	104% (inactive)
Nc1nccc(=S)[nH]1	90% (inactive)
COc1cc(C(=O)N2CCN(C(=O)c3cc(OC)c(OCc4ccccc4)cc3N)CC2)c(N)cc1OCc1ccccc1	114% (inactive)
C[C@@H]1CC2C3C[C@H](F)C4=CC(=O)C=C[C@]4(C)[C@@]3(F)[C@@H](O)C[C@]2(C)[C@@]1(O)C(=O)CO (stereo partly specified)	97.3% (inactive)
CCCCCn1ncc(-c2c(O)c(O)cc3c(O)c(-c4c(C)cc5c(-c6cnn(CCCCC)n6)c(O)c(O)cc5c4O)c(C)cc23)n1	-11.8% (active)
COc1ccc(NC(=O)COCCOCCNC[C@@H]2C(=O)O[C@H]3[C@H]2CC/C(COC(=O)OC/C2=C/CC[C@@]4(C)O[C@H]4[C@H]4OC(=O)[C@@H](CN(C)C)[C@@H]4CC2)=C\CC[C@@]2(C)O[C@@H]32)c(O)c1C(N)=O	43% (inactive)
Cc1cc(C)c(O)c(C(=O)CC(Br)C(=O)O)c1 (stereo unspecified)	95.7% (inactive)
COc1ccc(-c2[nH]c3ccccc3c2/C=C(\C#N)S(=O)(=O)c2ccccc2)cc1	22.6% (inactive)
NC(=NCCCOc1ccc(F)cc1)Nc1ccc(Cl)c(Cl)c1	78.6% (inactive)
O=C(N/N=C/c1ccccc1O)c1ccccc1O	24% (inactive)
NC(=S)NNC1CCCCC1	95.7% (inactive)
CCN1CCN(Cc2ccc(NC(=O)Nc3cccc(-n4ccc5c(NC(=O)c6ccccc6)nccc54)c3)cc2C(F)(F)F)CC1	68% (inactive)
CN(C)c1ccc(/C=c2\s/c(=C\C(=O)C(C)(C)C)[nH]c2=O)cc1	95.3% (inactive)
